The values that follow come from PubChem BioAssay (Tox21).

Several values for one entry are separate records, joined by “and”; a condition that tells them apart may be missing. Equal values may be shown once. Inconclusive results are not listed. Activity calls are given as the source filed them. Calls come from the whole dose curve; as a rule, active = well fitted curve in the direction sought with a large enough effect in the repeat runs; inconclusive = weak or mixed curves; inactive = no such curve, though single readings can be large; an effect the other way counts as inactive or inconclusive.

The nature of one experiment: qHTS assay to identify small molecule antagonists of the glucocorticoid receptor (GR) signaling pathway - cell viability counter screen (AID 720693). Note: nearly all actives have a fitted effect of over 55% in size. Particulars: GR-bla HeLa viability, CellTiter-Glo luminescence, 18 h, with 5 nM dexamethasone present; series mostly up to 58.5 µM. (Quantitative high-throughput screening tests each substance at several concentrations.)
Regarding `CC(C)(CCl)C(=O)Cl`, the Potency result is “inactive”.

On to `CN1C(=O)C(O)N=C(c2ccccc2)c2cc(Cl)ccc21` (stereo unspecified), for which the Potency entry is “inactive”.

Take `CC(=O)c1cc2c(cc1C)C(C)(C)C(C)CC2(C)C` (stereo unspecified): the Potency entry was “inactive”.

With `O=S(=O)(O)C(F)(F)C(F)(F)C(F)(F)C(F)(F)F`, the Potency entry is “inactive”.

As to `ClP(Cl)(Cl)(Cl)Cl`, the Potency result was “inactive”.

Take `N#CCC#N`: the Potency entry was “inactive”.

`O=C1c2ccccc2C(=O)C1C(=O)C(c1ccccc1)c1ccccc1`: the Potency entry was “inactive”.

Consider `O=C(CBr)c1ccccc1`, for which the Potency entry was “inactive”.

In the case of `CCOP(=S)(OCC)Oc1cc(Cl)c(Br)cc1Cl`, the Potency result is “inactive”.

With `CN(C)c1ccc(N(C)C)cc1`, the Potency result is “inactive”.

Another experiment can be described thus: qHTS assay for identifying genotoxic compounds that show differential cytotoxicity against isogenic chicken DT40 cell lines with known DNA damage response pathways - wild type cell line (AID 743012). Note: nearly all actives have a fitted effect of over 60% in size. Note: potency is the fitted concentration of half-maximal effect. Particulars: DT40 wild type chicken cells viability, CellTiter-Glo, 40 h; series mostly up to 68.4 µM. Summed up:
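Parental DNA repair-proficient DT40 cells, 300 per well, were pre-incubated ~0.5 h at 37 C/5% CO2, pin-dosed with compounds in DMSO, then incubated 40 h. Viability was read as CellTiter-Glo luminescence after 30 min at room temperature.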
Regarding `O=C(NC(=O)c1c(F)cccc1F)Nc1cc(Cl)c(Oc2ncc(C(F)(F)F)cc2Cl)c(Cl)c1`, the Potency was 1.17 µM (active).

As to `C=CC[C@]1(O)CC[C@H]2[C@@H]3CCC4=CC(=O)CCC4=C3C=C[C@@]21C`, the Potency was 9.44 µM (active).

As to `NC(=O)C(Cl)(Cl)Cl`, the Potency entry was “inactive”.

As for `CCCN(CC1CC1)c1c([N+](=O)[O-])cc(C(F)(F)F)cc1[N+](=O)[O-]`, the Potency entry is “inactive”.

On to `CO/N=C(/C(=O)OC)c1ccccc1COc1ccccc1C`, for which the Potency was 0.611 µM (active).

On to `CCCCC(O)(Cn1cncn1)c1ccc(Cl)cc1Cl` (stereo unspecified), for which the Potency was 15.3 µM (active).

Consider `COc1nn(CSP(=S)(OC)OC)c(=O)s1`, for which the Potency was 19.3 µM (active).

For `O=C(CCl)c1ccc(Cl)cc1Cl`, the Potency was 668 nM (active) and 1.72 µM (active).

Regarding `O=C1NCN(c2ccccc2)C12CCN(CCCOc1ccc(F)cc1)CC2`, the Potency was 10.6 µM (active).

As for `CO/C=C(/C(=O)OC)c1ccccc1COc1cccc(C(F)(F)F)n1`, the Potency was 0.0769 µM (active).

Regarding `CCCC(Cn1cncn1)c1ccc(Cl)cc1Cl` (stereo unspecified), the Potency is 5.45 µM (active).

With `O=C(Nc1ccccc1)Nc1ccnc(Cl)c1`, the Potency was 17.2 µM (active).

As to `CC1(C)CCC(Cc2ccc(Cl)cc2)C1(O)Cn1cncn1` (stereo unspecified), the Potency was 27.3 µM (active).

For the compound `OC(c1ccc(Cl)cc1)(c1ccc(Cl)cc1)c1cccnc1`, the Potency was 9.69 µM (active).

For the compound `O=C(O)C1(c2ccc3c(c2)OC[C@H](Cc2ccc(-c4ccccc4)cc2)[C@H]3O)CCCC1`, the Potency was 61.1 µM (active).

Regarding `C[N+](C)(C)CCCl`, the Potency entry is “inactive”.

In the case of `O=S1(=O)OC(c2cc(Br)c(O)c(Br)c2)(c2cc(Br)c(O)c(Br)c2)c2ccccc21`, the Potency was 31.5 µM (active).

Take `CC(C)(OO)c1ccccc1`: the Potency is 30.6 µM (active).

For `O=C1C(=O)c2cccc3cccc1c23`, the Potency was 2.73 µM (active).

As for `Clc1cc(C(Cl)(Cl)Cl)cnc1Cl`, the Potency entry is “inactive”.

For `c1cc2ccc3cccc4ccc(c1)c2c34`, the Potency is 71.9 µM (active).

Take `IC(I)=C(I)I`: the Potency is 0.611 µM (active).

The nature of the next experiment: qHTS assay for identifying genotoxic compounds that show differential cytotoxicity against isogenic chicken DT40 cell lines with known DNA damage response pathways - Rev3 mutant cell line (AID 743014). Note: nearly all actives have a fitted effect of over 55% in size. Note: potency is the fitted concentration of half-maximal effect. The following applies: chicken DT40 Rev3-/- viability, CellTiter-Glo, 40 h; series mostly up to 68.4 µM.
For `C=CC[C@]1(O)CC[C@H]2[C@@H]3CCC4=CC(=O)CCC4=C3C=C[C@@]21C`, the Potency was 16.8 µM (active).

`NC(=O)C(Cl)(Cl)Cl`: the Potency entry is “inactive”.

In the case of `CCCN(CC1CC1)c1c([N+](=O)[O-])cc(C(F)(F)F)cc1[N+](=O)[O-]`, the Potency result was “inactive”.

For `CO/N=C(/C(=O)OC)c1ccccc1COc1ccccc1C`, the Potency was 0.969 µM (active).

With `COc1nn(CSP(=S)(OC)OC)c(=O)s1`, the Potency was 45.8 µM (active).

For the compound `CO/C=C(/C(=O)OC)c1ccccc1COc1cccc(C(F)(F)F)n1`, the Potency was 0.0769 µM (active).

For the compound `CCCC(Cn1cncn1)c1ccc(Cl)cc1Cl` (stereo unspecified), the Potency was 6.11 µM (active).

As to `O=C(Nc1ccccc1)Nc1ccnc(Cl)c1`, the Potency was 15.4 µM (active).

Consider `CC1(C)CCC(Cc2ccc(Cl)cc2)C1(O)Cn1cncn1` (stereo unspecified), for which the Potency was 15.4 µM (active).

`OC(c1ccc(Cl)cc1)(c1ccc(Cl)cc1)c1cccnc1`: the Potency was 8.63 µM (active).

With `O=C(O)C1(c2ccc3c(c2)OC[C@H](Cc2ccc(-c4ccccc4)cc2)[C@H]3O)CCCC1`, the Potency was 61.1 µM (active).

On to `N#Cc1cc(I)c(O)c(I)c1`, for which the Potency was 68.6 µM (active).

Regarding `C[N+](C)(C)CCCl`, the Potency entry was “inactive”.

As to `O=S1(=O)OC(c2cc(Br)c(O)c(Br)c2)(c2cc(Br)c(O)c(Br)c2)c2ccccc21`, the Potency is 28.1 µM (active).

Turning to `CC(C)(OO)c1ccccc1`, the Potency is 27.3 µM (active).

Take `O=C1C(=O)c2cccc3cccc1c23`: the Potency is 1.72 µM (active).

Take `Clc1cc(C(Cl)(Cl)Cl)cnc1Cl`: the Potency result is “inactive”.

For the compound `IC(I)=C(I)I`, the Potency was 1.22 µM (active).

The nature of a further experiment: qHTS assay for identifying genotoxic compounds that show differential cytotoxicity against isogenic chicken DT40 cell lines with known DNA damage response pathways - Rad54/Ku70 mutant cell line (AID 743015). Note: nearly all actives have a fitted effect of over 60% in size. Note: potency is the fitted concentration of half-maximal effect. The following applies: DT40 Rad54/Ku70 mutant viability, CellTiter-Glo, 40 h; series mostly up to 66.8 µM.
For `CC(C)(C)C(O)C(Oc1ccc(Cl)cc1)n1cncn1` (stereo unspecified), the Potency is 45.8 µM (active).

For the compound `O=C(NC(=O)c1c(F)cccc1F)Nc1cc(Cl)c(Oc2ncc(C(F)(F)F)cc2Cl)c(Cl)c1`, the Potency was 1.65 µM (active).

On to `C=CC[C@]1(O)CC[C@H]2[C@@H]3CCC4=CC(=O)CCC4=C3C=C[C@@]21C`, for which the Potency was 10.6 µM (active).

With `CCCN(CC1CC1)c1c([N+](=O)[O-])cc(C(F)(F)F)cc1[N+](=O)[O-]`, the Potency entry was “inactive”.

As to `CO/N=C(/C(=O)OC)c1ccccc1COc1ccccc1C`, the Potency is 0.864 µM (active).

With `CCCCC(O)(Cn1cncn1)c1ccc(Cl)cc1Cl` (stereo unspecified), the Potency is 13.7 µM (active).

In the case of `COc1nn(CSP(=S)(OC)OC)c(=O)s1`, the Potency is 50.5 µM (active).

In the case of `O=C(CCl)c1ccc(Cl)cc1Cl`, the Potency is 944 nM (active) and 2.43 µM (active).

Regarding `O=C1NCN(c2ccccc2)C12CCN(CCCOc1ccc(F)cc1)CC2`, the Potency was 16.8 µM (active).

As for `CO/C=C(/C(=O)OC)c1ccccc1COc1cccc(C(F)(F)F)n1`, the Potency is 0.0485 µM (active).

On to `CCCC(Cn1cncn1)c1ccc(Cl)cc1Cl` (stereo unspecified), for which the Potency was 10.9 µM (active).

In the case of `O=C(Nc1ccccc1)Nc1ccnc(Cl)c1`, the Potency is 13.7 µM (active).

Turning to `COCCOCCO`, the Potency was 61.1 µM (active).

Regarding `OC(c1ccc(Cl)cc1)(c1ccc(Cl)cc1)c1cccnc1`, the Potency is 8.63 µM (active).

On to `O=C(O)C1(c2ccc3c(c2)OC[C@H](Cc2ccc(-c4ccccc4)cc2)[C@H]3O)CCCC1`, for which the Potency was 61.1 µM (active).

Regarding `C[N+](C)(C)CCCl`, the Potency result was “inactive”.

Take `CC(C)(OO)c1ccccc1`: the Potency is 17.2 µM (active).

As for `O=C1C(=O)c2cccc3cccc1c23`, the Potency is 2.43 µM (active).

As to `Clc1cc(C(Cl)(Cl)Cl)cnc1Cl`, the Potency result was “inactive”.

Take `c1cc2ccc3cccc4ccc(c1)c2c34`: the Potency is 67.9 µM (active).

For `IC(I)=C(I)I`, the Potency was 1.22 µM (active).
